The values that follow come from PubChem BioAssay (NCI).

Molecules are shown by their SMILES. Compounds without any hit were thinned out: in the full panel of roughly 83,000, 20% have a hit.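 Treatment: one concentration, 48 hours, 96-well format. Scoring: percent growth, with anything below 10 considered active.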 Unmarked numbers belong to inactive results. Activity calls are given as the source filed them.

The subject of the test is SNB-75 CNS. The test is described as follows: NCI-60 one-dose screen, 48 h (100 = growth as untreated, 0 = no growth, -100 = all killed). Conditions: 10 µM unless noted. How it is done: Growth inhibition of the SNB-75 human tumor cell line is measured as a screen for anti-cancer activity. Cells are grown in 96 well plates and exposed to the test compound for 48 hours. Compounds are tested at a single concentration, which is 10^-5 M for most compounds. The reported endpoint is percent growth (GI% or GIPRCNT), where numbers from 0 - 100% represent growth inhibition, and numbers from -100% - 0 represent cell death. For example, a value of 40 represents 60% growth inhibition. A value of 0 means no net growth occurred over the course of the experiment. A value of -40 indicates 40% of cells at the beginning of the experiment died by the end of the experiment. A value of -100 means all cells are dead at the end of the experiment.
NCI-60 Human Tumor Cell Lines Screen was performed using the standard one-dose NCI protocol, which is described in more detail at https://dtp.cancer.gov/discovery_development/nci-60/default.htm.
Compounds with GIPRCNT values below 10 were considered active. Activity score was based on GIPRCNT using the following formula: […]
Score is 0 for GIPRCNT values of 100 or above, 50 for GIPRCNT values of 0, and 100 for GIPRCNT values of -100.
For the compound `COc1ccc(-c2c(-c3ccccc3)noc2N)cc1OC`, the growth was 101%.

Regarding `COc1ccccc1/C=C1\COc2ccc(-c3ccccc3)cc2C1=O`, the growth was 42.2%.

In the case of `COC(=O)C1NC(=S)N(c2ccc(Cl)cc2)C1/C=C/c1ccccc1` (stereo not given), the growth was 127%.

Regarding `COc1cc(/C=C/C(=O)c2ccc(Nc3ncnc4ccccc34)cc2)cc(OC)c1`, the growth is 70.9%.

For `C=CCn1c(SCC(=O)Nc2ccc(C(=O)/C=C/c3cc(OC)c(OC)c(OC)c3)cc2)nnc1-c1cc(OC)c(OC)c(OC)c1`, the growth was 37.2%.

Take `O=C(Nc1ccc(Nc2ncccn2)cc1)NC1C=c2ccccc2=CC1` (stereo not given): the growth was 91.8%.

For `COc1cc2nc(-c3ccc(-c4nn[nH]n4)cc3)[nH]c(=O)c2cc1OC`, the growth was 106%.

Turning to `COc1cc2ncnc(Nc3ccc(C(=O)/C=C/c4ccc(C(F)(F)F)cc4F)cc3)c2cc1OC`, the growth is 87.7%.

For `Cc1c([N+](=O)[O-])cc(C(C)(C)C)cc1[N+](=O)[O-]`, the growth was 89.4%.

In the case of `O=c1nc2n(nc1/C=C/c1ccco1)CC(c1ccc(Cl)cc1)=NN2`, the growth was 91.6%.

For the compound `COc1cc(C(=O)/C=C/c2c(C)n([O-])c3ccc(Cl)cc3[n+]2=O)cc(OC)c1OC`, the growth was 60.4%.

Take `COc1cnccc1-c1nc2ccc3[nH]ncc3c2c2c1CCCC2`: the growth was 24.1%.

For the compound `COc1ccc(/C=C2\COc3ccc(-c4ccccc4)cc3C2=O)cc1O`, the growth was 31.9%.

Regarding `COc1cc2nnn3c4ncccc4c(N=O)c3c2cc1OC`, the growth is 79.8%.

On to `CCN(CC)CCSCCCNc1c(C)cnc2cc(Cl)ccc12`, for which the growth is 85.4%.

In the case of `COc1cc(OC)cc(C2C3=C(COC3=O)Nc3cc(OC)ccc32)c1` (stereo not given), the growth is 40.7%.

As to `COc1cc(NCCCN(CC(C)C)C2CCCC2)c2ncccc2c1`, the growth is 71%.

For the compound `CCCCCCc1nc2nc(Cl)c(Cl)nc2[nH]1`, the growth is 53.2%.

Regarding `Cc1cc(C(=O)Nc2ncnc3nc[nH]c23)no1`, the growth was 79.5%.

For `COc1ccc(C(=O)c2cc(C)c(OC)c(C)c2)c(OC)c1N(C(=O)C(Cl)Cl)C(=O)C(Cl)Cl`, the growth is 56.4%.

Consider `NC(=S)N/N=C/c1ccc(OC(=O)COc2cc(Cl)c(Cl)cc2Cl)cn1`, for which the growth is 98.8%.

With `CC1=NNC(=O)C1CCC(=O)N/N=C(\C)c1ccc2ccccc2c1` (stereo not given), the growth was 121%.

Turning to `COc1ccccc1-c1c(-c2ccc(Cl)cc2)c2cc3c(cc2[nH]c1=O)OCCO3`, the growth is 88.6%.

As to `COc1ccc(Cl)cc1NC(=O)c1c(NC(=O)C(F)(F)C(F)(F)F)sc2c1CCCCC2`, the growth was -9.76% (active).

For the compound `CC1=CC[C@@H]2CC[C@]3(C)[C@H](CC[C@@H]4[C@@]5(C)CCCNC(C)(C)[C@@H]5CC[C@]43C)[C@H]2[C@@H]1C`, the growth is 76.5%.

Turning to `O=S(=O)(c1ccccc1)N1CCCc2ccccc21`, the growth is 95%.

Take `CCN(CCNc1cc(OC)cc2cccnc12)CCc1ccccc1`: the growth was 83.7%.

Turning to `COc1ccc(-c2nc(N/N=C/c3c[nH]c4ccccc34)nc(N3CCOCC3)c2C#N)cc1`, the growth is 61.6%.

As for `Clc1cc(Cl)cc(N2N=C(c3cccc(Nc4ccncc4)c3)CC2c2ccccc2)c1` (stereo not given), the growth was 77.4%.

`CN1C(=O)N(C)C2NC(N/N=C/c3ccccc3)=NC21` (stereo not given): the growth was 76.3%.

`C[C@H]1[C@H](C)CC[C@]2(CO)CC[C@]3(C)C(=CC[C@@H]4[C@@]5(C)CCCNC(C)(C)[C@@H]5CC[C@]43C)[C@H]12`: the growth was 9.21% (active).

For `COc1cc2oc(-c3cccc(C(=O)Nc4ccc(Cl)cc4)c3)cc(=O)c2c(OC)c1OC`, the growth is 70.6%.

As for `NC(=O)c1cccc(-c2cc(C(N)=O)ccc2Cl)c1`, the growth is -19.6% (active).

For the compound `Nc1nc(SN=Nc2ccc(S(N)(=O)=O)cc2)c2[nH]cnc2n1`, the growth was 5.46% (active).

Turning to `Cc1ccc(C2CC(c3cccc(Nc4ccncc4)c3)=NN2c2cc(Cl)cc(Cl)c2)cc1` (stereo not given), the growth is 70.2%.

On to `Clc1nc(Cl)c2ncn(CC3(Cn4cnc5c(Cl)nc(Cl)nc54)COC3)c2n1`, for which the growth is -96.6% (active).

Consider `COc1ccc(CC(C)=C(c2ccc(OCCN(C)C)cc2)c2ccc(OCCN(C)C)cc2)cc1`, for which the growth was 81.6%.

For `Cc1ccc2[nH]c(=O)cc(-n3nncc3COc3ccc(C=O)cc3)c2c1`, the growth was 91.2%.

`C[C@H]1[C@H](C)CC[C@]2(CO)CC[C@]3(C)C(=CC[C@@H]4[C@@]5(C)Cc6c([nH]c7ccccc67)C(C)(C)[C@@H]5CC[C@]43C)[C@H]12`: the growth was 87.6%.

For `CCc1nc(C)cn1C(=O)OCc1nc2nc(Cl)nc(N3CCOCC3)c2[nH]1`, the growth was 1.78% (active).
